Laboratory results from PubChem BioAssay (NCI).
Where “and” joins values, the source holds several entries; their conditions need not be identical. Equal entries are not always repeated. About 83,000 compounds went through this panel and 20% of them were active in at least one assay; those are over-represented in the sample as a whole.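 Plates (96-well) were seeded with cells, treated with compound at one concentration, and incubated for 48 hours before percent growth was determined.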 Calls of active or inactive are those of the source. How the source made its calls: active means growth percent below 10; inactive means the rest.

test system: HL-60(TB) leukemia; experiment: NCI-60 one-dose screen, 48 h (100 = growth as untreated, 0 = no growth, -100 = all killed); conditions: 10 µM unless noted

SMILES | growth
COC(=O)C1=COC(C)C2C[n+]3ccc4c([nH]c5ccccc54)c3CC12 (stereo not given) | 106% (inactive) and 103% (inactive)
Fc1c[c-]c(-c2ccccn2)c(F)c1.Fc1c[c-]c(-c2ccccn2)c(F)c1.[Cl][Pt+].[Cl][Pt+].c1ccc([PH+](C[PH+](c2ccccc2)c2ccccc2)c2ccccc2)cc1 | 6.62% (active)
Cc1c(C(=O)NO)sc2ncnc(Nc3ccc(NC(=S)Nc4ccccc4)cc3)c12 | 103% (inactive)
COc1cc(C(=O)c2ccc3c(c2)OCO3)cc(OC)c1OC | 1.04% (active) and 22.6% (inactive)
O=Nc1c(O)ccc2ccccc12 | -26.3% (active) and 74% (inactive)
O=C(c1ccccc1)C(CN1CCCCC1)c1ccccc1 (stereo not given) | -43.7% (active)
Cc1cc(/C=C\c2ccc3ccccc3[n+]2C)c(O)c2ncccc12 | -22.4% (active)
CCCCn1c(C)nc2ccc(Nc3nc(N4CCN(C)CC4)nc4nc[nH]c34)cc21 | 99.8% (inactive)
O=c1c(Br)ccc(Br)cc1Br | -58.8% (active)
Oc1ccc2ccccc2c1N=Nc1nccs1 | -44.3% (active)
CC(=O)c1cc(O)c2ccccc2c1O | 63.9% (inactive)
NC(=S)N/N=C1\CCCC(C(F)(F)F)C1 (stereo not given) | 89% (inactive)
COc1cc(/C=C2/Oc3cc4occc4c(OC)c3C2=O)ccc1OCC(=O)Nc1ccncc1 | 106% (inactive)
Cc1ccc2c(c1)sc(-c1ccc(N(C)C)cc1)[n+]2C | -45.4% (active)
CCCCCc1cc[n+](CC(=O)c2ccccc2)cc1 | 91% (inactive) and 99.9% (inactive)
COc1cc(Nc2nc3ccccc3nc2NS(=O)(=O)c2ccc(NC(=O)c3ccc(C)c(OC)c3)cc2)cc(OC)c1 | 74.8% (inactive) and 26.7% (inactive)
O=C(N/N=C/c1ccc(F)cc1)c1[nH]c2ccc(I)cc2c1-c1ccccc1 | 51.2% (inactive)
O=c1c2cc(F)ccc2oc2c(NCCNCCO)nc3ccccc3c12 | 70.5% (inactive)
COc1ccc(C(=O)C(O)c2ccc(OC)cc2)cc1 (stereo not given) | 97.2% (inactive) and 94.5% (inactive)
Cc1ccc(-c2nc3ccc(Cl)cc3c(=O)n2N2C(=O)CSC2c2ccccc2Cl)cc1 (stereo not given) | 97.1% (inactive)

SMILES | growth
COc1cc(/C=N/NC(=O)Cn2c(-c3ccc(C)o3)nc3ccccc32)ccc1OCc1ccccc1 | 87.4% (inactive)
CC(=O)[C@H]1CCC/C=C/[C@@H]2C[C@H](O)C[C@H]2[C@H](O)/C=C/C(=O)O1 | -54.4% (active)
O=S(=O)(Nc1ccccc1)c1ccc(C2CC3(Cl)C(Cl)=C(Cl)C2(Cl)C3(Cl)Cl)cc1 (stereo not given) | 13% (inactive)
COc1cc(OC)cc(-c2cncn2-c2ccc(-c3nc4cc(OC)cc(OC)c4s3)cc2)c1 | 41% (inactive)
CN1CCCC1c1cccnc1 (stereo not given) | 105% (inactive)
COc1ncc(F)c(OC)n1 | 95.3% (inactive)
COc1ccc(Br)c2c1C(=O)CC2 | 151% (inactive)
c1ccc(-c2cn3ccnc3c(-c3ccc4ncn(C5CCCCC5)c4c3)n2)cc1 | 32.9% (inactive)
CC(=O)c1ccc(NCC(=O)Nc2ccccn2)cc1 | 109% (inactive)
Cc1cc(N(CCNc2ccnc3cc(Cl)ccc23)Cc2ccco2)nc(Cl)n1 | -61.9% (active)
COc1ccc(-c2n[nH]nc2-c2csc3ccccc23)cc1OC | 10.1% (inactive)
CCOC(=O)c1sc(Nc2ccc(Cl)cc2)nc1C | 27.2% (inactive)
O=c1[nH]c2ccccc2cc1-c1nc2ccc(Cl)cc2[nH]1 | -26.1% (active)
O=C(Nc1nc2c(s1)CCc1c-2c(Br)n(Cc2ccccc2)c1Br)c1ccccc1 | 84.3% (inactive)
NC1=NCc2nc3ccccc3c(=O)n2C1 | 90.9% (inactive)
Nc1ncnc2c1C(c1ccccc1)c1ccc3ccccc3c1O2 (stereo not given) | 82.4% (inactive)
CCOP(=O)(OCC)c1nc(-c2ccccc2)oc1NCc1cccnc1 | 102% (inactive)
CCN(CC)CCCNc1cccc2c(SCc3ccccc3)ccnc12 | -67.5% (active)
N#Cc1cccc(NC(=O)c2oc3ccccc3c2-c2cnn(-c3ccccc3)c2)c1 | -22.2% [50 µM] (active)
C=CCn1c(C)nc2cc(Nc3nc(Nc4ccc5nc(C)n(CC=C)c5c4)c4ccccc4n3)ccc21 | -52% (active)
